Test results reported in PubChem BioAssay (NCI).
Compounds without any hit were thinned out: in the full panel of roughly 83,000, 20% have a hit.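 A percent growth of 40 corresponds to 60% growth inhibition; 0 means no net growth; -100 means all cells died. Active threshold: below 10.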 Values without a mark were called inactive. Activity calls are given as the source filed them.

These compounds were tested on OVCAR-3 ovarian (assay: NCI-60 one-dose screen, 48 h (100 = growth as untreated, 0 = no growth, -100 = all killed)). Conditions: 10 µM unless noted.
`COc1ccc(C2SCC(=O)N2NC(=O)c2ccc(NC(=O)c3ccccn3)cc2)cc1OC` (configuration not stated) showed a growth of 101%. In the case of `O=C(O)c1cn(C2CC2)c2cc(N3CCN(S(=O)(=O)c4ccc(Cl)c(Cl)c4)CC3)c(F)cc2c1=O`, the growth is reported as 9.87% (active). In the case of `COc1ccc(/C=C/C(=O)c2ccc(B(O)O)cc2)cc1O`, the growth is reported as 58.5%. Work on `O=C(Nc1ccc(OCc2nnc(-c3ccc(Cl)cc3)o2)c(F)c1)Nc1ccc(Cl)c(Cl)c1` yielded a growth of 25.9%. `COc1cc(/C=C2\C=C(c3ccc(F)cc3)N(Cc3ccccc3)C2=O)cc(OC)c1OC` showed a growth of 70.3%. In the case of `Cc1cc(C)c(NC(=O)c2sc3nc4c(cc3c2N)CN(Cc2ccccc2)CC4)c(C)c1`, the growth is reported as -3.04% (active). Work on `COc1cccc(-c2nc3sccn3c2-c2ccnc(NCCCNS(=O)(=O)c3ccccc3)n2)c1` yielded a growth of 48.2%. In the case of `COc1cc(NCCN=C(N)NC(N)=NC(C)C)c2ncccc2c1`, the growth is reported as 6.45% (active). For `Cc1ccc(Nc2ncnc3c2sc2ncccc23)cc1`, the growth was 109%. Compound `COc1cccc(/C=C2\SC(N3CCN(c4ccccn4)CC3)=NC2=O)c1` has a growth of 100%. For `CCOC(=O)C1=C(CSC(=S)N(C2CCCCC2)C2CCCCC2)N(C)C(=O)NC1c1ccccc1` (configuration not stated), the growth was 56.1%. `CC(C)C[C@H](NC(=O)[C@@H](Cc1ccccc1)n1ccc(Nc2ccccc2)cc1=O)B(O)O` was tested, and the growth was -61% (active). In the case of `COc1cccc(-c2nc3sccn3c2-c2ccnc(NCCCNS(=O)(=O)c3ccc(F)cc3)n2)c1`, the growth is reported as 37.4%. For `O=S(=O)(NCCCNc1nccc(-c2c(-c3ccccc3)nc3sccn23)n1)c1ccc(F)cc1`, the growth was 49.6%. With `CCNC(=O)CCCCC(=O)c1c(C)[nH]c(/C=C2\N=C(c3ccc[nH]3)C=C2OC)c1C` the growth was -77.9% (active). `Cc1cc(Nc2nc(C(=O)Nc3ccccc3)nc3ccccc23)n[nH]1` gave a growth of 78.1%. Work on `CCCCCCCCCCCCCCCCC(Br)C(=O)O` (configuration not stated) yielded a growth of 100%. Work on `COc1ccc(-c2nc3sccn3c2-c2ccnc(NCCCNS(=O)(=O)c3ccc4ccccc4c3)n2)cc1` yielded a growth of 82.7%. `CN=S(=O)(NC(=O)c1ccc(Cl)cc1Cl)c1ccc(Br)s1` (configuration not stated) gave a growth of 109%. `Cc1ccc(S(=O)(=O)NCCCNc2nccc(-c3c(-c4ccccc4)nc4sccn34)n2)cc1` showed a growth of 38%. For `COc1cc(OC)c(C(=O)/C=C/c2cccc(C#N)c2)c(OC)c1`, the growth was 9.13% (active). With `COc1ccc(C2CC(c3cccs3)=NN2c2ccc(S(=O)(=O)NC(=O)Nc3ccc(C)cc3)cc2)cc1` (configuration not stated) the growth was 98.2%. Compound `O=S(=O)(NCCNc1nccc(-c2c(-c3ccccc3)nc3sccn23)n1)c1ccc(O)cc1` has a growth of 38.9%. With `CNC(=O)Cc1nc(-c2cccc(NS(=O)(=O)c3c(F)cccc3F)c2F)c(-c2ccnc(Nc3ccccc3)n2)s1` the growth was 77.2%. In the case of `O=c1[nH]c2ccccc2cc1-c1nnc(Cc2ccccc2)o1`, the growth is reported as 69.6%. In the case of `CCCCCCC[C@@H](O)CC(=O)N[C@H](CCCCN)C(=O)N[C@H](Cc1c[nH]c2ccccc12)C(=O)NC(CCCCN)C(=O)N[C@H](CC(C)C)C(=O)N[C@H](Cc1ccccc1)C(=O)N[C@H](CCCCN)C(=O)N[C@H](CCCCN)C(=O)N[C@H](CC(C)C)C(=O)N1CCCC1C(=O)N[C@H](CCCCN)C(=O)N[C@H](Cc1ccccc1)C(=O)N[C@H](CC(C)C)C(=O)N[C@H](Cc1c[nH]cn1)C(=O)N[C@H](CC(C)C)C(=O)N[C@H](C)C(=O)N[C@H](CCCCN)C(=O)N[C@H](CCCCN)C(=O)N[C@H](Cc1ccccc1)C(=O)O` (some centres not stated), the growth is reported as -41.3% (active). `CN1C(=O)[C@H]2c3c1cccc3[C@@]13NC(=O)O[C@H]1[C@H](CCC3(C)C)C2(C)C` gave a growth of 103%. Work on `Cc1cccc(-n2c(C)nc3ccc(NC(=O)NCCCl)cc3c2=O)c1` yielded a growth of 105%. Work on `COc1c(NC[C@H]2OC(O)[C@H](O)[C@@H](O)[C@@H]2O)c(=O)c1=O` (some centres not stated) yielded a growth of 113%. `COc1ccc(-c2nnc(COc3ccc(NS(=O)(=O)c4ccc(OC)cc4)cc3F)o2)cc1` showed a growth of 76.7%. `CCCOC(=O)C1(O)CCCC1` showed a growth of 129%. `Nc1c(C(=O)Nc2ccccc2)sc2nc3c(cc12)CN(Cc1ccccc1)CC3` was tested, and the growth was 56.6%. Work on `COc1cc(OC)cc(-c2n[nH]nc2-c2ccc3c(c2)OCO3)c1` yielded a growth of 10%. `Cc1ccc(Oc2nc3ccccc3cc2-c2nnc(Cn3c(COc4ccccc4)nc4ccccc43)o2)cc1` gave a growth of 35.7%. `COc1cc(C(=O)/C=C/c2cc(C(=O)c3cc(OC)c(OC)c(OC)c3)ccc2OC)ccc1N` was tested, and the growth was -53% (active).

Each compound was assayed on HS 578T breast in the same assay as above. Conditions: 10 µM unless noted.
`COc1ccc(C2SCC(=O)N2NC(=O)c2ccc(NC(=O)c3ccccn3)cc2)cc1OC` (configuration not stated) showed a growth of 102%. For `COc1ccc(/C=C/C(=O)c2ccc(B(O)O)cc2)cc1O`, the growth was 70.7%. For `O=C(Nc1ccc(OCc2nnc(-c3ccc(Cl)cc3)o2)c(F)c1)Nc1ccc(Cl)c(Cl)c1`, the growth was 32%. Work on `COc1cc(/C=C2\C=C(c3ccc(F)cc3)N(Cc3ccccc3)C2=O)cc(OC)c1OC` yielded a growth of 87.1%. With `Cc1cc(C)c(NC(=O)c2sc3nc4c(cc3c2N)CN(Cc2ccccc2)CC4)c(C)c1` the growth was 21%. Compound `COc1cccc(-c2nc3sccn3c2-c2ccnc(NCCCNS(=O)(=O)c3ccccc3)n2)c1` has a growth of 103%. In the case of `Cc1ccc(Nc2ncnc3c2sc2ncccc23)cc1`, the growth is reported as 102%. For `COc1cccc(/C=C2\SC(N3CCN(c4ccccn4)CC3)=NC2=O)c1`, the growth was 95.8%. For `CC(C)C[C@H](NC(=O)[C@@H](Cc1ccccc1)n1ccc(Nc2ccccc2)cc1=O)B(O)O`, the growth was 22.8%. `COc1cccc(-c2nc3sccn3c2-c2ccnc(NCCCNS(=O)(=O)c3ccc(F)cc3)n2)c1` gave a growth of 57.3%. In the case of `O=S(=O)(NCCCNc1nccc(-c2c(-c3ccccc3)nc3sccn23)n1)c1ccc(F)cc1`, the growth is reported as 72%. `Nc1c(C(=O)Nc2ccccc2)sc2nc3c(cc12)CCCCC3` was tested, and the growth was 14.5%. `CCNC(=O)CCCCC(=O)c1c(C)[nH]c(/C=C2\N=C(c3ccc[nH]3)C=C2OC)c1C` showed a growth of 54.9%. With `Cc1cc(Nc2nc(C(=O)Nc3ccccc3)nc3ccccc23)n[nH]1` the growth was 73.2%. `COc1ccc(/C=C2\C(=O)N(C(=O)c3csc(NC(C)=O)n3)N=C2C)cc1` showed a growth of 111%. `COc1ccc(-c2nc3sccn3c2-c2ccnc(NCCCNS(=O)(=O)c3ccc4ccccc4c3)n2)cc1` gave a growth of 92.1%. In the case of `CC[C@]1(O)C[C@@H]2CN(Cc3c([nH]c4ccccc34)[C@@](C(=O)OC)(c3cc4c(cc3OC)N(C)[C@H]3[C@@](O)(C(=O)OC)[C@H](OC(C)=O)[C@]5(CC)[C@@H]6C[C@@H]6CN6CC[C@]43[C@@H]65)C2)C1`, the growth is reported as 16.8%. Work on `CN=S(=O)(NC(=O)c1ccc(Cl)cc1Cl)c1ccc(Br)s1` (configuration not stated) yielded a growth of 97.8%. In the case of `COc1ccc(C2CC(c3cccs3)=NN2c2ccc(S(=O)(=O)NC(=O)Nc3ccc(C)cc3)cc2)cc1` (configuration not stated), the growth is reported as 96%. `O=S(=O)(NCCNc1nccc(-c2c(-c3ccccc3)nc3sccn23)n1)c1ccc(O)cc1` showed a growth of 64.6%. Compound `CNC(=O)Cc1nc(-c2cccc(NS(=O)(=O)c3c(F)cccc3F)c2F)c(-c2ccnc(Nc3ccccc3)n2)s1` has a growth of 64.5%. `O=c1[nH]c2ccccc2cc1-c1nnc(Cc2ccccc2)o1` was tested, and the growth was 90.1%. `CCCCCCC[C@@H](O)CC(=O)N[C@H](CCCCN)C(=O)N[C@H](Cc1c[nH]c2ccccc12)C(=O)NC(CCCCN)C(=O)N[C@H](CC(C)C)C(=O)N[C@H](Cc1ccccc1)C(=O)N[C@H](CCCCN)C(=O)N[C@H](CCCCN)C(=O)N[C@H](CC(C)C)C(=O)N1CCCC1C(=O)N[C@H](CCCCN)C(=O)N[C@H](Cc1ccccc1)C(=O)N[C@H](CC(C)C)C(=O)N[C@H](Cc1c[nH]cn1)C(=O)N[C@H](CC(C)C)C(=O)N[C@H](C)C(=O)N[C@H](CCCCN)C(=O)N[C@H](CCCCN)C(=O)N[C@H](Cc1ccccc1)C(=O)O` (some centres not stated) was tested, and the growth was -42.4% (active). With `Oc1ccc(Cl)cc1-c1cc(-c2ccc(Cl)cc2)n[nH]1` the growth was 81.5%. `CN1C(=O)[C@H]2c3c1cccc3[C@@]13NC(=O)O[C@H]1[C@H](CCC3(C)C)C2(C)C` gave a growth of 89.1%. With `Cc1cccc(-n2c(C)nc3ccc(NC(=O)NCCCl)cc3c2=O)c1` the growth was 99.4%. `COc1c(NC[C@H]2OC(O)[C@H](O)[C@@H](O)[C@@H]2O)c(=O)c1=O` (some centres not stated) gave a growth of 101%. `COc1ccc(-c2nnc(COc3ccc(NS(=O)(=O)c4ccc(OC)cc4)cc3F)o2)cc1` showed a growth of 88.2%. With `Nc1c(C(=O)Nc2ccccc2)sc2nc3c(cc12)CN(Cc1ccccc1)CC3` the growth was 11.1%. `COc1cc(OC)cc(-c2n[nH]nc2-c2ccc3c(c2)OCO3)c1` was tested, and the growth was 12.1%. `Cc1ccc(Oc2nc3ccccc3cc2-c2nnc(Cn3c(COc4ccccc4)nc4ccccc43)o2)cc1` was tested, and the growth was 72.4%. For `COc1cc(C(=O)/C=C/c2cc(C(=O)c3cc(OC)c(OC)c(OC)c3)ccc2OC)ccc1N`, the growth was 46.1%.
